Consider 67 compounds from PubChem BioAssay (Tox21).

In assay [1] the target is Cytochrome P450 2C9 (Homo sapiens) (UniProt P11712). Kind of assay: Cytochrome P450 Family 2 Subfamily C Member 9 (CYP2C9) small molecule antagonists: luciferase reporter qHTS assay (AID 1671198). For activity change, negative = inhibition: series mostly up to about 120 µM. Note: potency is the fitted concentration of half-maximal effect. In a few lines:
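CYP2C9 activity was measured with a P450-Glo proluciferin substrate. Enzyme–substrate mix was held with compound for 10 min at room temperature, then NADPH regeneration solution was added for 1 h at 37C. Luciferin product was read as luminescence.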
(In general: In a reporter assay the amount or activity of a reporter protein is the signal.)

Assay [2] concerns the target Voltage-gated inwardly rectifying potassium channel KCNH2 (Homo sapiens) (UniProt Q12809). Kind of assay: Human Ether-a-go-go-Related Gene (hERG) channel small molecule antagonists: fluorescence cell-based qHTS assay (AID 1671200).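 For activity change, negative = inhibition: hERG-expressing U2OS cells given a thallium stimulus after FluxOR II dye loading; series mostly up to about 77 µM.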 Note: potency is the fitted concentration of half-maximal effect. Summed up:
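Channel function was assessed by thallium flux. Cells seeded the previous day and kept at 37 C took up FluxOR II dye over 1 h in the dark at room temperature, then sat another 10 min before stimulation.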

In assay [3] the target is Cytochrome P450 3A4 (Homo sapiens) (UniProt P08684). Description: Cytochrome P450 Family 3 Subfamily A Member 4 (CYP3A4) small molecule antagonists: luciferase reporter qHTS assay (AID 1671201). Note: series mostly up to about 120 µM. Summed up:
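Compounds in DMSO were pin-transferred onto CYP3A4 enzyme-substrate mix and held 10 min at room temperature. NADPH regenerating solution started the reaction for 1 h; luciferin detection reagent stopped it, and luminescence was read after 20 min.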

In assay [4] the target is Cytochrome P450 1A2 (Homo sapiens) (UniProt P05177). Kind of assay: Cytochrome P450 Family 1 Subfamily A Member 2 (CYP1A2) small molecule antagonists: luciferase reporter qHTS assay (AID 1671199). For activity change, negative = inhibition: series mostly up to about 120 µM. Note: potency is the fitted concentration of half-maximal effect. In a few lines:
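Luminescence from luciferin formed by CYP1A2 from a proluciferin substrate, read 20 min after detection reagent. Compound was pre-incubated 10 min with enzyme-substrate, and reaction started with NADPH regeneration solution for 1 h at room temperature; furafylline control.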

Inconclusive results are not listed. A number with no mark means an inactive call. Activity calls are given as the source filed them. Calls come from the whole dose curve; as a rule, active = well fitted curve in the direction sought with a large enough effect in the repeat runs; inconclusive = weak or mixed curves; inactive = no such curve, though single readings can be large; an effect the other way counts as inactive or inconclusive.
% is set by controls: 0 for no effect and ±100 for the full control effect.
Note: nearly all actives have a fitted effect of over 50% in size.

Voltage-gated inwardly rectifying potassium channel KCNH2 (Homo sapiens), sequence (Q12809 whole entry, looked up): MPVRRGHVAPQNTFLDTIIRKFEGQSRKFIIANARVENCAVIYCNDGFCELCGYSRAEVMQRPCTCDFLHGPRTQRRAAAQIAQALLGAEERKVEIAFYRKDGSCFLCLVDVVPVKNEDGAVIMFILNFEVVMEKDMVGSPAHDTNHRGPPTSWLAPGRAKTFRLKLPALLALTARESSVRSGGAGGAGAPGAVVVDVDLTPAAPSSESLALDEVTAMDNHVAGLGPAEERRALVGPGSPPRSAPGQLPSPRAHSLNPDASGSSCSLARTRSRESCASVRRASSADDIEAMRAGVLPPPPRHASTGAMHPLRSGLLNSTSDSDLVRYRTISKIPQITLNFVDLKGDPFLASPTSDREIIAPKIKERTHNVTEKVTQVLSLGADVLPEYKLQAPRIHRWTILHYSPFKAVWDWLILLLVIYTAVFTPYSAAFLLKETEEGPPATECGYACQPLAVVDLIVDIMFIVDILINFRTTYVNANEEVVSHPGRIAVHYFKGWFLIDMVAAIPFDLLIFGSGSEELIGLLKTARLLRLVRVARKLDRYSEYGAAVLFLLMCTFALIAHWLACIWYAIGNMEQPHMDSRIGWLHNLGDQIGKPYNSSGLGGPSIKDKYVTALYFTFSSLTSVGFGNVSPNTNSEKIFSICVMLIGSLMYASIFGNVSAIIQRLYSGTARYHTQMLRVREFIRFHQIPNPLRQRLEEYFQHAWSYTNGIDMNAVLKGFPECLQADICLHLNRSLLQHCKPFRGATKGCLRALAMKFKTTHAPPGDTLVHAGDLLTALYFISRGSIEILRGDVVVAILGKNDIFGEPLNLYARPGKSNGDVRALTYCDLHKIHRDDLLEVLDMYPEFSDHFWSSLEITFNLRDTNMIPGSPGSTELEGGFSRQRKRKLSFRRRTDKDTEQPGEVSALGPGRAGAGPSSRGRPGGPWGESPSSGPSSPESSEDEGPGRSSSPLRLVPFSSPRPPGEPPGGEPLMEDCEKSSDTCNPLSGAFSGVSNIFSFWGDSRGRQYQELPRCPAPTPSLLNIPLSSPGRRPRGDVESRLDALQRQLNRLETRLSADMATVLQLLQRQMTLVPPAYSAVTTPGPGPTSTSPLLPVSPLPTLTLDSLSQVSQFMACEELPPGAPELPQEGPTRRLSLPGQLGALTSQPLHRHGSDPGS
Cytochrome P450 2C9 (Homo sapiens), sequence (P11712 whole entry, looked up): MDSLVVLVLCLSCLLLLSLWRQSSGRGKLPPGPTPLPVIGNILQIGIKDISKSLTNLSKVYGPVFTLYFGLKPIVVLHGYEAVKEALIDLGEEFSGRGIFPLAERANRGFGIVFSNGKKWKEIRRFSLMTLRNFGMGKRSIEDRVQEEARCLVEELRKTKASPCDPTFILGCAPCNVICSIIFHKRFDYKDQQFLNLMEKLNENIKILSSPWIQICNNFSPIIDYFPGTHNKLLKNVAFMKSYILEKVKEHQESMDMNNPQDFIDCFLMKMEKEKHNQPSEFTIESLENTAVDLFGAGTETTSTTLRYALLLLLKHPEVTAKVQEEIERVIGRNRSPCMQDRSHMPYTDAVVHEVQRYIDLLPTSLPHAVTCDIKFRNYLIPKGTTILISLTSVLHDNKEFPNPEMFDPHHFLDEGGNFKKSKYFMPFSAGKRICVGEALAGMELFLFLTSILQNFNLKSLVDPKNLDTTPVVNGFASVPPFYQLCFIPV
Cytochrome P450 3A4 (Homo sapiens), sequence (P08684 whole entry, looked up): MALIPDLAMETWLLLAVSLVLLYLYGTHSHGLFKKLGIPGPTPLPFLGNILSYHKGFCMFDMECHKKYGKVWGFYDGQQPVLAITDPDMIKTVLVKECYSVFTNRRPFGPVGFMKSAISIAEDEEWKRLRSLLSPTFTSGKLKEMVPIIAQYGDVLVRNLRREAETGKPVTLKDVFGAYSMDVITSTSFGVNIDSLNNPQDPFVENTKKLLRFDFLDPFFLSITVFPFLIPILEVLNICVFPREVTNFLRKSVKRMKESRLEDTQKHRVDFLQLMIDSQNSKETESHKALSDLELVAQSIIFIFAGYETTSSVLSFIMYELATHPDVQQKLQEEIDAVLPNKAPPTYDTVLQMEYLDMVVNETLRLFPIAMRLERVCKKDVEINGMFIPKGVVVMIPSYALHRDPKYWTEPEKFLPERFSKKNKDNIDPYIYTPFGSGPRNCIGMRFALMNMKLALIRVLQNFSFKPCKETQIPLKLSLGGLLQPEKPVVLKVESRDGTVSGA
Cytochrome P450 1A2 (Homo sapiens), sequence (P05177 whole entry, looked up): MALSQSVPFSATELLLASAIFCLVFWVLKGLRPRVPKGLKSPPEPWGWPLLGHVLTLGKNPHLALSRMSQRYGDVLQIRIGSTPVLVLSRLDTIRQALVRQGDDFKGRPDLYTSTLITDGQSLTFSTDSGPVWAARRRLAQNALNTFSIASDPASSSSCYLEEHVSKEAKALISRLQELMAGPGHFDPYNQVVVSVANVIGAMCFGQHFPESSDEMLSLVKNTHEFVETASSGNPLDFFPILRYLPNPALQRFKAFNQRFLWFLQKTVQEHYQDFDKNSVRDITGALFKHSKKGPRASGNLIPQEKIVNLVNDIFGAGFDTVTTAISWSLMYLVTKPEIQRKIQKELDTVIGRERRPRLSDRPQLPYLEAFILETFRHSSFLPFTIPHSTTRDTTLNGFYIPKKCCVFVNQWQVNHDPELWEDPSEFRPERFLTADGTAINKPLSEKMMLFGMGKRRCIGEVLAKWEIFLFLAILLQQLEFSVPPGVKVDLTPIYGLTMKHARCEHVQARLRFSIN

Turning to `Nc1ccncc1N`, the Potency entry in assay [1], in assay [2] and in assay [3] was “inactive” throughout.

With `CC(=O)OCC(=O)[C@@]1(O)[C@H](C)C[C@H]2[C@@H]3CCC4=CC(=O)C=C[C@]4(C)[C@@]3(F)[C@@H](O)C[C@@]21C`, the Potency entry in assay [4] and in assay [2] was “inactive” each time.

Regarding `C[N+](C)(C)CCCCCCCCCC[N+](C)(C)C`, the Potency entry in assay [1], in assay [2] and in assay [3] was “inactive” in each case.

For the compound `CCCCc1nc(Cl)c(CO)n1Cc1ccc(-c2ccccc2-c2nn[nH]n2)cc1`, the Potency result in assay [4] and in assay [2] was “inactive” in each case.

Regarding `Cc1ccc(C(=O)c2ccc(CC(=O)O)n2C)cc1`, the Potency entry in assay [4] and in assay [2] was “inactive” throughout.

For the compound `Cc1nc2ccc(CN(C)c3ccc(C(=O)N[C@@H](CCC(=O)O)C(=O)O)s3)cc2c(=O)[nH]1`, the Potency result in assay [1], in assay [2] and in assay [3] was “inactive” each time.

For the compound `NC(=O)Cc1cccc2ccccc12`, the Potency result in assay [1], in assay [2] and in assay [3] was “inactive” each time.

As to `CC(C)(C)C(=O)Oc1ccc(S(=O)(=O)Nc2ccccc2C(=O)NCC(=O)O)cc1`, the Potency entry in assay [4] and in assay [2] was “inactive” each time.

Take `Nc1c2c(nc3c1CCC3)CCCC2`: the Potency entry in assay [1], in assay [2] and in assay [3] was “inactive” throughout.

Take `CO/N=C(\C(=O)N[C@@H]1C(=O)N2C(C(=O)O)=C(CSc3nc(=O)c(O)nn3C)CS[C@H]12)c1csc(N)n1`: the Potency result in assay [4], in assay [2] and in assay [3] was “inactive” each time.

`CCCCCCCC1CCCC1=O` (centres undefined): the Potency result in assay [4], in assay [2] and in assay [3] was “inactive” in each case.

For the compound `C1CCC2(CCCCO2)OC1`, the Potency result in assay [1], in assay [2] and in assay [3] was “inactive” in each case.

In the case of `CC1=NN(c2cc(S(=O)(=O)O)ccc2Cl)C(=O)C1N=Nc1ccccc1` (centres undefined), the Potency entry in assay [1], in assay [2] and in assay [3] was “inactive” in each case.

With `C[C@@H]1C[C@H]2[C@@H]3C[C@H](F)C4=CC(=O)C(Cl)=C[C@]4(C)[C@@]3(F)[C@@H](O)C[C@]2(C)[C@@]1(O)C(=O)CO`, the Potency entry in assay [4] and in assay [2] was “inactive” in each case.

Take `NS(=O)(=O)Cc1noc2ccccc12`: the Potency entry in assay [4] and in assay [2] was “inactive” throughout.

Take `Cc1cc(C)c(N=Nc2c(O)c(S(=O)(=O)O)cc3cc(S(=O)(=O)O)ccc23)cc1C`: the activity change, negative = inhibition in assay [1] is 1.8% [at 10.5 µM]; in assay [2] it was -0.475% [at 6.97 µM]; in assay [3] it was 1.68% [at 10.5 µM].

Turning to `CCN(CC#N)c1cccc(C)c1`, in assay [4], the Potency is 28.3 µM (active). Also, the Potency entry in assay [2] and in assay [3] was “inactive” throughout.

Turning to `CCOC(=O)C1=NOC(c2ccccc2)(c2ccccc2)C1`, in assay [1], the Potency is 7.1 µM (active). The Potency result in assay [3] was “inactive”.

In the case of `CC(C)CCCO`, the Potency result in assay [1], in assay [2] and in assay [3] was “inactive” throughout.

As to `COc1ccnc(CS(=O)c2nc3cc(OC(F)F)ccc3[nH]2)c1OC` (centres undefined), the Potency in assay [4] was 35.8 µM (active).

On to `CC(COc1ccccc1)NN` (centres undefined), for which the Potency entry in assay [1], in assay [2] and in assay [3] was “inactive” each time.

On to `C=CN1CCCCCC1=O`, for which the Potency entry in assay [1], in assay [2] and in assay [3] was “inactive” throughout.

Take `CC(=O)C1CCCCC1=O` (centres undefined): the Potency result in assay [4] and in assay [2] was “inactive” each time.

On to `Clc1cc(Cl)c(Cl)nc1Cl`, for which the Potency result in assay [1], in assay [2] and in assay [3] was “inactive” each time.

For the compound `CN(C)[C@@H]1C(=O)C(C(=O)NCN2CCCC2)=C(O)[C@@]2(O)C(=O)C3=C(O)c4c(O)cccc4[C@@](C)(O)C3C[C@@H]12` (some centres undefined), the Potency result in assay [1], in assay [2] and in assay [3] was “inactive” in each case.

For the compound `O=C(CO)[C@@H](O)[C@H](O)[C@H](O)CO`, the Potency entry in assay [1], in assay [2] and in assay [3] was “inactive” each time.

In the case of `Nc1ccn([C@@H]2O[C@H](CO)[C@@H](O)[C@@H]2O)c(=O)n1`, the Potency entry in assay [4], in assay [2] and in assay [3] was “inactive” in each case.

As to `CCC1C(=O)OCC1Cc1cncn1C` (centres undefined), the Potency entry in assay [4] and in assay [2] was “inactive” each time.

`CC(=O)c1ccc2ccccc2c1`: the Potency entry in assay [1], in assay [2] and in assay [3] was “inactive” each time.

Turning to `CCN1CCOCC1`, the Potency in assay [4] was 39.2 µM (active). Moreover, the Potency entry in assay [2] and in assay [3] was “inactive” throughout.

As for `COC(=O)C1=C(C)NC(C)=C(C(=O)OC(C)C)C1c1cccc2nonc12` (centres undefined), the Potency result in assay [2] is “inactive”.

Regarding `CNCC(O)c1ccc(O)c(O)c1` (centres undefined), the Potency result in assay [2] is “inactive”.

With `C1CCC2=NCCCN2CC1`, the Potency result in assay [2] was “inactive”.

Consider `COc1cc(C)nc(-n2nc(C)cc2OC)n1`, for which, in assay [2], the Potency result is “inactive”.

In the case of `O=C1NC(=O)C2CC=CCC12` (centres undefined), the Potency entry in assay [2] was “inactive”.

As for `CCOC(=O)C(=O)CCCCCCl`, the Potency entry in assay [2] and in assay [3] was “inactive” each time.

Consider `CCCCN1C=CN(C)C1`, for which the activity change, negative = inhibition in assay [2] is -0.505% [at 15.8 µM].

As for `CCOC(=O)OC(C)OC1=C(C(=O)Nc2ccccn2)N(C)S(=O)(=O)c2ccccc21` (centres undefined), the Potency result in assay [2] and in assay [3] was “inactive” throughout.

As to `Cc1c(N)c(=O)n(-c2ccccc2)n1C`, in assay [2], the Potency entry is “inactive”.

For the compound `CN1CCC(=C2c3ccccc3CCc3cccnc32)CC1`, the Potency result in assay [2] was “inactive”.

Turning to `CC1=C(C/C=C(\C)CCC[C@H](C)CCC[C@H](C)CCCC(C)C)C(=O)c2ccccc2C1=O`, the Potency result in assay [2] and in assay [3] was “inactive” in each case.

Turning to `CNC(=O)Nc1ccc(Cl)c(Cl)c1`, in assay [2], the Potency entry is “inactive”.

As to `C[N+]1(C)[C@@H]2CC(OC(=O)[C@H](CO)c3ccccc3)C[C@H]1[C@@H]1O[C@@H]12` (some centres undefined), the Potency result in assay [4], in assay [2] and in assay [3] was “inactive” each time.

As to `CC(C(=O)O)c1cccc(Oc2ccccc2)c1` (centres undefined), the Potency entry in assay [2] was “inactive”.

Turning to `CC(C)C[C@@H](N)C(=O)O`, the activity change, negative = inhibition in assay [2] is 1.04% [at 15.8 µM].

Consider `CCCCCC(=O)OCCc1ccccc1`, for which the Potency result in assay [2] was “inactive”.

In the case of `CCN[C@@H]1C[C@H](N)[C@@H](OC2OC(CN)=CCC2N)[C@H](O)[C@H]1O[C@H]1OC[C@](C)(O)[C@H](NC)[C@H]1O` (some centres undefined), the activity change, negative = inhibition in assay [2] was -0.868% [at 0.29 µM].

Consider `CCCCCCCCN1CCCC1=O`, for which the Potency in assay [4] was 39.9 µM (active). Also, the Potency entry in assay [2] and in assay [3] was “inactive” throughout.

With `CCOc1ccc2nc(S(N)(=O)=O)sc2c1`, the Potency in assay [4] was 4.07 µM (active). Moreover, the Potency entry in assay [2] and in assay [3] was “inactive” throughout.

In the case of `NO`, the Potency result in assay [2] was “inactive”.

Take `C[N+]1(CC2COC(c3ccccc3)(c3ccccc3)O2)CCCCC1` (centres undefined): the Potency entry in assay [4] is “inactive”. Besides, the activity change, negative = inhibition in assay [2] was -15.6% [at 15.8 µM]; in assay [3], -9.22% [at 23.6 µM].

As for `CCOC(=O)c1cnc2c(cnn2CC)c1NN=C(C)C`, the Potency result in assay [2] is “inactive”.

`c1ccc(Cc2ccccc2)cc1`: in assay [4], the Potency is 35.6 µM (active). In addition, the Potency entry in assay [2] and in assay [3] was “inactive” each time.

For `CCCOC(=O)CC`, in assay [4], the Potency is 35.5 µM (active). Moreover, the Potency result in assay [2] and in assay [3] was “inactive” throughout.

Consider `CC(C)NNC(=O)c1ccncc1`, for which the Potency entry in assay [4], in assay [2] and in assay [3] was “inactive” each time.

Turning to `CC[N+](C)(CC)CCOC(=O)C1c2ccccc2Oc2ccccc21`, the Potency entry in assay [2] is “inactive”.

With `CC(CC=O)CC(C)(C)C` (centres undefined), the Potency result in assay [2] and in assay [3] was “inactive” in each case.

Turning to `NCCCC(N)(C(=O)O)C(F)F` (centres undefined), the Potency result in assay [2] is “inactive”.

Regarding `CCOc1ccccc1OCC`, the Potency entry in assay [2] was “inactive”.

On to `Cc1ncc([C@@H](CCCCCCc2ccc3c(n2)NCCC3)CC(=O)O)cn1`, for which the Potency entry in assay [4], in assay [2] and in assay [3] was “inactive” throughout.

With `CCCCOCCOC(=O)COc1cc(Cl)c(Cl)cc1Cl`, the Potency in assay [2] was 24.5 µM (active). Also, the Potency result in assay [3] is “inactive”.

With `CN(C)CCCCCCN(C)C`, the Potency entry in assay [2] was “inactive”.

As for `CC(=O)NC(=O)c1ccccc1O`, the Potency entry in assay [2] and in assay [3] was “inactive” throughout.

For the compound `O=S(=O)(O)c1cccc2ccccc12`, in assay [2], the Potency entry was “inactive”.

`c1coc(CNc2ncnc3nc[nH]c23)c1`: the Potency entry in assay [2] was “inactive”.

On to `Nc1ccccn1`, for which the Potency entry in assay [2] is “inactive”.

As for `CCCCCCC1CCC(=O)O1` (centres undefined), the Potency entry in assay [2] and in assay [3] was “inactive” throughout.
